Test results reported in PubChem BioAssay AID463195 (Sanford-Burnham Center for Chemical Genomics, 2010).
The whole screen tested about 330,000 compounds, of which about 4,600 (1.4%) were called active.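 Rule for the calls: active = inhibition of 40% or more at the single tested concentration; inactive = the rest.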 The sample as a whole holds a higher share of actives than the screen did.

Test: growth inhibitors of isogenic TIM10 control yeast, primary screen, counter-screen for tim10-1 yeast inhibitor project, luminescence, uHTS (AID 463195);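 note: wild-type TIM10 isogenic control strain grown at permissive 25 °C; 0% = DMSO yeast wells and 100% = minimal medium wells without yeast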
Settings: S. cerevisiae TIM10 strain growth, BacTiter-Glo luminescence, 24 h; at 10 µM; active compounds read high

SMILES | inhibition
CCOC(=O)c1cn[nH]c1NC(=S)Nc1ccccc1 | -4.24% (inactive)
Cn1c(-c2sc3cc(C(F)(F)F)cnc3c2-c2ccccc2)n[nH]c1=S | -3.83% (inactive)
CCc1ccc(-n2c(=S)sc3c(=O)n(-c4ccccc4OC)c(=S)[nH]c32)cc1 | -1.05% (inactive)
CN(C)CCN(C(=O)CN1C(=O)c2ccccc2C1=O)c1nc2cc3c(cc2s1)OCCO3 | -5.86% (inactive)
CC(=O)N(Cc1cccs1)C1CCOC(C)(C)C1 (centres undefined) | -0.323% (inactive)
COc1cc(C=NNC(=O)c2cccnc2)ccc1OC(=O)c1ccccc1F | 7.06% (inactive)
CC(=O)CSc1nnc(CSc2ncccn2)n1C1CCCCC1 | 3.42% (inactive)
COc1ccccc1/C=C/C(=O)NC1CC2CCC1C2 (centres undefined) | 18.9% (inactive)
CCn1c(SCC(=O)NC2CC2)nnc1-c1ccncc1 | -12.4% (inactive)
Cn1c(Cc2csc(N)n2)nnc1SC/C=C/c1ccccc1 | 7.09% (inactive)
COc1ccc(C(C)(C)C)cc1NC(=O)CCN1C(=O)C2CCCCC2C1=O (centres undefined) | 24.4% (inactive)
CCCC1CCC(=NNC(=S)NCCc2ccccc2)CC1 (centres undefined) | -23.1% (inactive)
N/C(=N\OC(=O)c1cc(-c2ccccc2)nc2ccccc12)c1ccncc1 | 61.8% (active)
Cc1ccc(/C=C/C(=O)OCC(=O)NCc2ccc(Cl)cc2)o1 | -3.46% (inactive)
CC(=O)Nc1cccc(OCC(=O)/C=C2\N(C)c3ccccc3C2(C)C)c1 | 14.8% (inactive)
CCOCCCN1C(=O)C2C(C(=O)Nc3ccc(OCC)cc3)C3C=CC2(O3)C1C(=O)NC1CCCCC1 (centres undefined) | 5.11% (inactive)
Cc1ccc(NC(=O)c2ccc(Oc3ncccn3)cc2)cc1 | 9.43% (inactive)
CC(c1ccccc1)n1c(NCCCn2ccnc2)nc2c1c(=O)[nH]c(=O)n2C (centres undefined) | 1.78% (inactive)
CCO/C=C1\C(=O)N(c2ccc(OCC)cc2)C(=O)c2ccccc21 | 1.43% (inactive)
N/C(Cc1ccc([N+](=O)[O-])cc1)=N\OC(=O)C1CCCCC1 | 56% (active)

SMILES | inhibition
CCc1ccc(NC(=O)NC(C)c2ccc3c(c2)OCO3)cc1 (centres undefined) | 6.53% (inactive)
CC(C)NC(=O)/C(C#N)=C\c1ccc(N(C)C)c(Br)c1 | 55.1% (active)
Cc1cccc(C(=O)Nc2ccc(C(=O)/C=C/c3cccs3)cc2)c1 | 10% (inactive)
N/C(=N\OC(=O)CCCC(=O)O)c1ncc(C(F)(F)F)cc1Cl | -12.6% (inactive)
CN(C)CCN(C(=O)C1CCCCC1)c1nc2cc3c(cc2s1)OCO3 | 11.6% (inactive)
N/C(=N\OC(=O)CCc1ccccc1)c1ccc(Cl)cc1 | 57.5% (active)
Cc1nn(Cc2ccc(Cl)c(Cl)c2)c(C)c1NC(=O)c1cc(C2CC2)on1 | 43% (active)
CC(C)(C)c1cc(C(=O)N/N=C/c2ccc([N+](=O)[O-])s2)n[nH]1 | 22% (inactive)
O=C(Nc1cccc(Cl)c1)C1CCCN(c2cnccn2)C1 (centres undefined) | 42.8% (active)
Fc1ccccc1N=C1Nc2cccc3cccc1c23 | 5.3% (inactive)
CN1CCN(c2ccccc2NC(=O)COc2ccc(C3CCCCC3)cc2)CC1 | 40.4% (active)
COc1cc(NC(=O)COC(=O)c2ccc([N+](=O)[O-])s2)cc(OC)c1OC | 32.6% (inactive)
O=C(c1cc(COc2cccc(C(F)(F)F)c2)on1)N1CCSCC1 | 19.8% (inactive)
S=C(NNC(=S)NC1CC2C=CC1C2)NC1CC2C=CC1C2 (centres undefined) | 11.5% (inactive)
COc1cccc(-n2c(=S)sc3c(=O)n(-c4ccccc4C)c(SCC(=O)O)nc32)c1 | 8.02% (inactive)
COc1ccc(-c2oc3ncn(Cc4ccco4)c(=N)c3c2-c2ccc(OC)cc2)cc1 | 49% (active)
COc1ccccc1N1CCN(S(=O)(=O)c2ccc3c(c2)NC(=O)CS3)CC1 | 12.3% (inactive)
O=C(/C=C/c1ccc(Cl)cc1Cl)c1cccnc1 | 8.99% (inactive)
Oc1ccc(/C=N/N(Cc2ccccc2)c2ccccc2)cc1 | 46% (active)
Cc1cc(SCc2c(F)cccc2Cl)nc(=O)[nH]1 | 9.07% (inactive)

SMILES | inhibition
CCc1ccc(S(=O)(=O)Nc2cc3c(cc2N2CCCCC2)n(C)c(=O)c(=O)n3C)cc1 | 18% (inactive)
O=C(Nc1ccc(N2CCN(C(=O)c3ccccc3)CC2)c(Cl)c1)c1ncn[nH]1 | -12.4% (inactive)
COc1ccc(Oc2coc3cc(OC(=O)c4cncc(Br)c4)ccc3c2=O)cc1 | 22.3% (inactive)
O=C(Nc1ccnc(-c2ccncc2)n1)c1cccs1 | 5.09% (inactive)
C=CS(=O)c1sc(Cl)c(N2CCOCC2)c1[N+](=O)[O-] (centres undefined) | 67.8% (active)
COc1ccc(O)c(C(=O)c2cnc3c(c2)c(-c2ccc(F)cc2)c(C#N)c(=O)n3C)c1 | 40.2% (active)
CC(=O)N1CCN(CC(=O)Nc2ccc(C)c(F)c2)CC1 | -1.66% (inactive)
NC(=S)Nc1c(Cl)cccc1Cl | -2.06% (inactive)
O=[N+]([O-])c1ccc(N2CCN(c3ccc(F)cc3)CC2)cn1 | 9.61% (inactive)
Cc1nn(C(=O)c2ccoc2C)c(N)c1-c1ccccc1 | -12.3% (inactive)
CCOCCn1[nH]c2ccccc2c1=O | 2.98% (inactive)
CC(=O)c1cnc(-c2ccccc2)s1 | 12.3% (inactive)
Cc1ccccc1C(=O)NC(=S)Nc1ccc(N2CCN(C(=O)c3ccccc3)CC2)cc1 | -9.29% (inactive)
O=[N+]([O-])c1ccccc1/C=N/n1c(COc2ccccc2)n[nH]c1=S | 17.8% (inactive)
CCC(CC)C(=O)Nc1c2c(nn1-c1ccc(C)cc1)CS(=O)(=O)C2 | 4.97% (inactive)
Cc1cc(C)c(CN2CCN(C(=O)Cn3ccc(NC(=O)OCc4ccccc4)nc3=O)CC2)c(C)c1 | 14.5% (inactive)
CC1CCCCC12NC(=O)N(CC(=O)OCc1c(F)cccc1Cl)C2=O (centres undefined) | 1.25% (inactive)
COC(=O)CN(c1cccc(C(C)=O)c1)S(C)(=O)=O | 12.6% (inactive)
COC(=O)c1c(NC(=O)CCN2CCOCC2)sc2c1CCCC2 | 9.98% (inactive)
